Data reported in the supplement of paper PMC11732987, “Enantioselective OTUD7B fragment discovery through chemoproteomics screening and high-throughput optimisation” (Communications Chemistry, 2025).

Key:
Test in all cases: log2 ratio of Biotin-Ahx-Ub-VS probe labelling (fragment/DMSO); higher = less target engagement (more negative = stronger competition), active = hit call of the paper (q ≤ 0.05, log2 ratio ≤ -1)
Conditions in all cases: compound concentration: 200 uM; treatment time: 3 h
USP34 = USP34 (UniProt Q70CQ2)
Outline: (§1)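 Each value is an average log2 ratio of fragment to vehicle, tested by unpaired t-test. The underlying Spectronaut label-free quantities were global-median-normalised, and only proteins with ≥2 unique peptides were included. Triplicate HEK293T lysate samples (495 µg) were exposed to fragment at 200 µM or vehicle for 3 h, then to Biotin-Ahx-Ub-VS at 0.5 µM final for 1 h, before NeutrAvidin enrichment of labelled DUBs, LysC and trypsin digestion, and diaPASEF LC-MS/MS.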

USP36 = biological target: T1, USP36 (UniProt Q9P275)
T1 sequence (whole entry): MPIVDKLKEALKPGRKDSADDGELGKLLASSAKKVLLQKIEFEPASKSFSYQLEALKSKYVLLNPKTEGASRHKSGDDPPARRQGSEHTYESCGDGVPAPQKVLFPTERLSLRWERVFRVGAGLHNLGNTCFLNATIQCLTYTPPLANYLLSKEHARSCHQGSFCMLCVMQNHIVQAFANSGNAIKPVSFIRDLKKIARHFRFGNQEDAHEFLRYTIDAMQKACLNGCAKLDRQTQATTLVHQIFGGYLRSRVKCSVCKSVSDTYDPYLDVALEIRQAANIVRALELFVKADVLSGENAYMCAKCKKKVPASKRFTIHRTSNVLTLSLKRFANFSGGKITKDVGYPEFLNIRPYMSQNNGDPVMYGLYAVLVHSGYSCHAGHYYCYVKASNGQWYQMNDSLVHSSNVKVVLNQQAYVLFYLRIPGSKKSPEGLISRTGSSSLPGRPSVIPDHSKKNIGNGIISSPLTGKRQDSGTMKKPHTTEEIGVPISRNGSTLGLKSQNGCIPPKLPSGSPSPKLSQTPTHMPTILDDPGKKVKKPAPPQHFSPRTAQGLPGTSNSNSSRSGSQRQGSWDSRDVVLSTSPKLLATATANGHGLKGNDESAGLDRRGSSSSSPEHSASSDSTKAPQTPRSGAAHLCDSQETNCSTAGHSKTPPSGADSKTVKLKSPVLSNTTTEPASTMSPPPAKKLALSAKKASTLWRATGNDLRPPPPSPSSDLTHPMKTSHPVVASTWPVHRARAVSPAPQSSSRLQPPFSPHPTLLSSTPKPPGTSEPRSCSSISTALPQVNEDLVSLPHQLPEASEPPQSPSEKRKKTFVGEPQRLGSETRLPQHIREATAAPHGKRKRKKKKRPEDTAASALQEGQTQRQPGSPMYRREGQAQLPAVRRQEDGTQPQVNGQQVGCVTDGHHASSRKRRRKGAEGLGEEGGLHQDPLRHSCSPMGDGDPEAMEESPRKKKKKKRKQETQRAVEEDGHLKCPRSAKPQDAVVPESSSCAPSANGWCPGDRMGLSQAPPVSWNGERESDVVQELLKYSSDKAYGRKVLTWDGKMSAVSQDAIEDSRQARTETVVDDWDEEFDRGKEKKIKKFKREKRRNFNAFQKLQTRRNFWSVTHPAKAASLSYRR
Outline: as §1

USP38 = biological target: T2, USP38 (UniProt Q8NB14)
T2 sequence (whole entry): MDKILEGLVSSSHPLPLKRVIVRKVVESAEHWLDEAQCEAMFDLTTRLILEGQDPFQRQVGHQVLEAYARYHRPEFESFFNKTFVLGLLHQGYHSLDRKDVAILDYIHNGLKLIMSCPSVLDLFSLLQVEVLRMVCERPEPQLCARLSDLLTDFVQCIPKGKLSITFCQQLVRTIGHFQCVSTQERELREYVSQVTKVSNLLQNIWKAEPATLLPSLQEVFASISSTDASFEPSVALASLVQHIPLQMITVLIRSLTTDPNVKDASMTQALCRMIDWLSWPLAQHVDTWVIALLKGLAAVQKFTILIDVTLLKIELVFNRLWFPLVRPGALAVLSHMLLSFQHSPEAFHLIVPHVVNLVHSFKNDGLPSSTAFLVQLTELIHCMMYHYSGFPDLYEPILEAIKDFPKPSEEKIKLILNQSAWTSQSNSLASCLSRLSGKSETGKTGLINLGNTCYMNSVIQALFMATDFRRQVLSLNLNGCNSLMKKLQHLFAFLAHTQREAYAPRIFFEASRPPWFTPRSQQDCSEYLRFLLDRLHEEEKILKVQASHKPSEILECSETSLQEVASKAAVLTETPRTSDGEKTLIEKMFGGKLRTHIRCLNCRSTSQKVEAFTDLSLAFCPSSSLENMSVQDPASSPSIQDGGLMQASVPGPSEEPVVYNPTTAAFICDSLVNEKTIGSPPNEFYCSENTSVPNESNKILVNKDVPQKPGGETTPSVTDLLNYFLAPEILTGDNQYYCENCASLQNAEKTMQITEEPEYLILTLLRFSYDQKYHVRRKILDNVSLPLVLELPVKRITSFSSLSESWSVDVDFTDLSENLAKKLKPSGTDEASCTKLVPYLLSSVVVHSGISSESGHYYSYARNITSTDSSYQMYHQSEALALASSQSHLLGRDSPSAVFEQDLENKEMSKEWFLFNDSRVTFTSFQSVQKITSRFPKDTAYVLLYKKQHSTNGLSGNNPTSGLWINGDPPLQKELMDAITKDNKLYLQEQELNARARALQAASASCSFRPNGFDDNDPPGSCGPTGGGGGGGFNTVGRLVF
Outline: as §1

USP39 = biological target: T3, USP39 (UniProt Q53GS9)
T3 sequence (whole entry): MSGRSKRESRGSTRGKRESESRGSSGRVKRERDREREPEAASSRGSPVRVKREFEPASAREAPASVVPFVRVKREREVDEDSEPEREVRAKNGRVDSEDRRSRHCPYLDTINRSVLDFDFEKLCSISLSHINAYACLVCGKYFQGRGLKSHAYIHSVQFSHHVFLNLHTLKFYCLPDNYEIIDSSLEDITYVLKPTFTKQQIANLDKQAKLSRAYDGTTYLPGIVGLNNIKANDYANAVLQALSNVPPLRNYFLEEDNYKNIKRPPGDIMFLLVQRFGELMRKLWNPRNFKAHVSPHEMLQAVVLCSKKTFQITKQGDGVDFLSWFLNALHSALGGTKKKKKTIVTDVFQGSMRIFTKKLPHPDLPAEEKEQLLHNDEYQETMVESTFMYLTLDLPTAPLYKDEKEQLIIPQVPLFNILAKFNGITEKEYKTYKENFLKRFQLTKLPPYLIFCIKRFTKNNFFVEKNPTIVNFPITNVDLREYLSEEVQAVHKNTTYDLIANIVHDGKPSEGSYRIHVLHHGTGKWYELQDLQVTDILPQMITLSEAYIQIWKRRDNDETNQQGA
Outline: as §1

USP4 = biological target: T4, USP4 (UniProt Q13107)
T4 sequence (whole entry): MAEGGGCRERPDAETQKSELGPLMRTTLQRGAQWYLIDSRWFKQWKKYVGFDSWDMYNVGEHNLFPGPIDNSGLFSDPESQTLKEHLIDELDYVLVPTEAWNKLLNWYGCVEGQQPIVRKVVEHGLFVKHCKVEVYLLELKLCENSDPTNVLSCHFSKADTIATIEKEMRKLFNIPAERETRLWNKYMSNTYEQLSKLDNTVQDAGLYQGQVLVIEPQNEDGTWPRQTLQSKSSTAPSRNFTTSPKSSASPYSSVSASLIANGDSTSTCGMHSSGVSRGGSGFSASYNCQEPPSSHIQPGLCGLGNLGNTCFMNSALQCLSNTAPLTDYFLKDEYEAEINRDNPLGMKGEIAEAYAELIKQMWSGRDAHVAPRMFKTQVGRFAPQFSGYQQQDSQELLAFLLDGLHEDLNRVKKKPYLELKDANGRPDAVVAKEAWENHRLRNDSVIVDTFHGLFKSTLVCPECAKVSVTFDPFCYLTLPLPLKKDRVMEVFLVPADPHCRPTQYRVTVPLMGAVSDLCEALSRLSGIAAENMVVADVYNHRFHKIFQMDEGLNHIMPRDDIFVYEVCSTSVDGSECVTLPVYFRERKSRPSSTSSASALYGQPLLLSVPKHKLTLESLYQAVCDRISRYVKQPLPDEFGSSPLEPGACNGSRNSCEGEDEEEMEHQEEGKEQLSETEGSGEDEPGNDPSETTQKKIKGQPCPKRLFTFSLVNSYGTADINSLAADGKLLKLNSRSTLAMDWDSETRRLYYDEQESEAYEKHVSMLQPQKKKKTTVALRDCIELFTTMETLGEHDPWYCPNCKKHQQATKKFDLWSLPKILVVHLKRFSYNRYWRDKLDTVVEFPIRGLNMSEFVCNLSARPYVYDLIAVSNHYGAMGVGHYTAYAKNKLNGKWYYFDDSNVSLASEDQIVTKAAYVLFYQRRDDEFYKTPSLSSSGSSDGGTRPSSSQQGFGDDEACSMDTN
Outline: as §1

Measured: log2 ratio of Biotin-Ahx-Ub-VS probe labelling

Sequence of USP34 (Q70CQ2 whole entry, the tested form may be a part): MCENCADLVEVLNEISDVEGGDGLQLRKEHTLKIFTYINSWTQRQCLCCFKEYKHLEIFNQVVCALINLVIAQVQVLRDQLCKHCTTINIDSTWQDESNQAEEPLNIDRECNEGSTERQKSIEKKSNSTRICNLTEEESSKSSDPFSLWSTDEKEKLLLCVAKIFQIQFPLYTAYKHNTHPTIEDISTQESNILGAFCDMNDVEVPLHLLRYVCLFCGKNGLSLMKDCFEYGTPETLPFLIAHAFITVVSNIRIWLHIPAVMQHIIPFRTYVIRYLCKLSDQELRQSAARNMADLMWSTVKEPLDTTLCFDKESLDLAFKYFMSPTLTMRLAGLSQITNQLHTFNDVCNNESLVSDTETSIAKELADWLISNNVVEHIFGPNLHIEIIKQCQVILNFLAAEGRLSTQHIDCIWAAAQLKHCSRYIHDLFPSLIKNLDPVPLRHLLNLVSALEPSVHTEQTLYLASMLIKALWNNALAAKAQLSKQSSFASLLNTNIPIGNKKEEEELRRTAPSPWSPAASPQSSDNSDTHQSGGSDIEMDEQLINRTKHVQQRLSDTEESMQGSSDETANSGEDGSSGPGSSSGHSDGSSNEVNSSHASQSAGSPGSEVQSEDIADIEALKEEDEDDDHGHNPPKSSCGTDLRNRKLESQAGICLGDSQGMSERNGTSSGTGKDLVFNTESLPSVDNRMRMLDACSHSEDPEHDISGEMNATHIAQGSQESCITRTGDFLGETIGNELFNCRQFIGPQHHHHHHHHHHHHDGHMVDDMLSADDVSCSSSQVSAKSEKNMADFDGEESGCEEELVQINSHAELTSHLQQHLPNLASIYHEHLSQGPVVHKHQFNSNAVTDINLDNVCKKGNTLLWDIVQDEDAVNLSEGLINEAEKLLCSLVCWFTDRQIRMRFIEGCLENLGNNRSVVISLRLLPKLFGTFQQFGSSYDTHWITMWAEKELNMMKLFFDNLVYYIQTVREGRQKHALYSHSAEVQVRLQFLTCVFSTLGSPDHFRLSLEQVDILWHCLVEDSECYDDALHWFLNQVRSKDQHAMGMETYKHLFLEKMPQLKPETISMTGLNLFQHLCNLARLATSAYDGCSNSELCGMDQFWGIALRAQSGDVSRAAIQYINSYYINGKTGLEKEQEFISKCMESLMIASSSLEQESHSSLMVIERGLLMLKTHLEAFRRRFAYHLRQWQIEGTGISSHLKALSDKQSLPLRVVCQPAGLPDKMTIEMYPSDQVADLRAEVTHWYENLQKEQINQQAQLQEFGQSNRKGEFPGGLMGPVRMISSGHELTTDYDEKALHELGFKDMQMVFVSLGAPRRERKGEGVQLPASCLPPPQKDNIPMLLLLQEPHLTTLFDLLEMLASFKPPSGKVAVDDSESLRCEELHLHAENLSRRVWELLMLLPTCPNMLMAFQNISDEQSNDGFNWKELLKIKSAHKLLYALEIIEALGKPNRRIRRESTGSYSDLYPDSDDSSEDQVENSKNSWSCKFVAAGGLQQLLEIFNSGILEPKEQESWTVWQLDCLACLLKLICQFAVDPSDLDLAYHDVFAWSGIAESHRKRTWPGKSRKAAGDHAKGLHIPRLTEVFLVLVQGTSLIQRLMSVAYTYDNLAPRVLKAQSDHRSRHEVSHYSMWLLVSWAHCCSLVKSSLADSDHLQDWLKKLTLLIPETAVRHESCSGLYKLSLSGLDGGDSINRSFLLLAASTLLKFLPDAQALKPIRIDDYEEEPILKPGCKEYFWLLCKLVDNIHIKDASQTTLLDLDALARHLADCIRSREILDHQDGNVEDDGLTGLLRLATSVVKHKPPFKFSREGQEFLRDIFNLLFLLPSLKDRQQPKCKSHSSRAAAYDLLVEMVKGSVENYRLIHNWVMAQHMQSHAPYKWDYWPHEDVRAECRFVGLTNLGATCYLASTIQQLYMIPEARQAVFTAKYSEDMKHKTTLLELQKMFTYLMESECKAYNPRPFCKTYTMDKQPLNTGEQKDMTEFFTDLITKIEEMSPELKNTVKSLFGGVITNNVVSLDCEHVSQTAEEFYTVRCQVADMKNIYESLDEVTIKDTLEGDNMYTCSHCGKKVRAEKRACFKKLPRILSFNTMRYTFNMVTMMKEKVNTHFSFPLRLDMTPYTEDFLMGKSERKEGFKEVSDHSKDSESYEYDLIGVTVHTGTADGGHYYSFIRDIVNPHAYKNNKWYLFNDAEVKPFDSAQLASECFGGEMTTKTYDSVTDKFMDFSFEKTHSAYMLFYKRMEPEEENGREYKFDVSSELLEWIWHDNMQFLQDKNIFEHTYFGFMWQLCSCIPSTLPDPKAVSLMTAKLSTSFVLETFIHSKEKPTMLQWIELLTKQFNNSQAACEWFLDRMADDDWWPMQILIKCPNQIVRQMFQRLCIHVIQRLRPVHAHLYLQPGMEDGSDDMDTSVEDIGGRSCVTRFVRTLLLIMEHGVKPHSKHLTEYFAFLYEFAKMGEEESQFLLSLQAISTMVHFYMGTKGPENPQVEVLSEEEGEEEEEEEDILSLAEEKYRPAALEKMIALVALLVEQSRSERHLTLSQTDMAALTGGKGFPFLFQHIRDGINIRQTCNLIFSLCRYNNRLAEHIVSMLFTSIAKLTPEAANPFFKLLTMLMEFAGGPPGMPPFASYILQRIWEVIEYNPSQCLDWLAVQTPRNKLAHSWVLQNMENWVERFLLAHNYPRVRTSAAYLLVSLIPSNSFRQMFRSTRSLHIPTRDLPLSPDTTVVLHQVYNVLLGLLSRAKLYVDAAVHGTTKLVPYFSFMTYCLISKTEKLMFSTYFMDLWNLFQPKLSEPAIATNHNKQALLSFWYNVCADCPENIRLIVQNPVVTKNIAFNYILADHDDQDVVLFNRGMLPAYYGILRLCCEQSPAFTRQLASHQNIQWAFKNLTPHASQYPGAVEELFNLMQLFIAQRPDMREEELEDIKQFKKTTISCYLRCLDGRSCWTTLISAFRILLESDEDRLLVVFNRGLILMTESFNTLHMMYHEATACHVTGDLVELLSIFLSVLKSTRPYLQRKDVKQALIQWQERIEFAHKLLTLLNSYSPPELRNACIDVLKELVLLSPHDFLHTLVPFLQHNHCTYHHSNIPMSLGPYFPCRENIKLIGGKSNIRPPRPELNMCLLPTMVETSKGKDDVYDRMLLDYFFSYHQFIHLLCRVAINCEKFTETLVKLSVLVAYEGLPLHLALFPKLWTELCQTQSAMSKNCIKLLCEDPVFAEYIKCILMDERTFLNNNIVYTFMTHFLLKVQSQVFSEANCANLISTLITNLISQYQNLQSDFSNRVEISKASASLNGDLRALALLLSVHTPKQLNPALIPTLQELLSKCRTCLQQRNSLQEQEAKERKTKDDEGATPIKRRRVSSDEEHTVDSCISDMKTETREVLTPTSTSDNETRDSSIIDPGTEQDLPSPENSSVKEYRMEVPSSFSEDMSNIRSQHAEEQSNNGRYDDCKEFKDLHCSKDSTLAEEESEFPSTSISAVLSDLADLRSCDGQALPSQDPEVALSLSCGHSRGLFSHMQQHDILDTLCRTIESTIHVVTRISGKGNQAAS

O=C(CCl)NCC(=O)N1CCCC1
inactive: USP34 0.0366 | USP36 -0.0373 | USP38 0.115 | USP39 0.319 | USP4 -0.0182
